The source of these data is PubChem BioAssay (Tox21).

Records with an inconclusive call do not appear. Entries that show only a call come without a potency. The source made the active and inactive calls. Calls follow the shape of the dose curve; as a rule, active = well fitted inhibition curve with a large enough effect in the signal ratio in the repeat runs, with a control signal flat; inconclusive = weak or mixed curves, or effect the other way; inactive = flat fitted curve, though single readings scatter; the % refers to the signal ratio. Numbered stars: 1 amine (or outer) side, 2 acyl side, 3 side chain; on linkers, the order of the positions; unused ones are H or OH. Bridge positions count the residues as written; N and C are the ends. Square brackets hold non-standard residues; d marks the D form. Peptide text beside a SMILES is read from it. I, II: the chains in the order shown. Actinocin(9to1) = Cc1c2oc3c(C)ccc(C(=O)[*:1])c3nc-2c(C(=O)[*:2])c(N)c1=O; NMeV = CN[C@H](C(=O)O)C(C)C; Sar = CNCC(=O)O

D(2) dopamine receptor (Homo sapiens), sequence (P14416 whole entry, looked up): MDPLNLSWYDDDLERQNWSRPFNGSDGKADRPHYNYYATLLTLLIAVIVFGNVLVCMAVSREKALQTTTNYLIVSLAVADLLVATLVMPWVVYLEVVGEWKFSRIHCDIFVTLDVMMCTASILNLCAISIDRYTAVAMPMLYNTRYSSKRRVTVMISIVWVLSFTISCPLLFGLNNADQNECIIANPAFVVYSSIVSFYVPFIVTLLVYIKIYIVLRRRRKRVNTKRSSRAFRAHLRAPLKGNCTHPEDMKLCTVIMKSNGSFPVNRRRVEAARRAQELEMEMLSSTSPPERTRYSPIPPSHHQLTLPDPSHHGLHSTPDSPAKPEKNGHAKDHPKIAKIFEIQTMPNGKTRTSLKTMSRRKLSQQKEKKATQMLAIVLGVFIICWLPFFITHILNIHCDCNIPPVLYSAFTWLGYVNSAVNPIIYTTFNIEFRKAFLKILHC

This test addresses D(2) dopamine receptor (Homo sapiens) (UniProt P14416). Description: Dopamine D2 receptor (DRD2) small molecule antagonists, cell-based qHTS assay (AID 1963595). Particulars: HEK293-DRD2 cAMP HTRF antagonist mode; series mostly up to 92.4 µM. The procedure, abridged: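 DRD2-HEK293; 0.1 mM Ro20-1724; cpd 10 min RT; NKH477 200 nM + quinpirole 12 nM, 30 min RT; HTRF cAMP (cAMP-d2/anti-cAMP cryptate), 665/620 nm ratio after 1 h.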
Consider `COC(=O)c1c(Cl)c(Cl)c(C(=O)OC)c(Cl)c1Cl`, for which the Potency result was “inactive”.

On to `c1ccc2cc3c4ccccc4c4ccccc4c3cc2c1`, for which the Potency result is “inactive”.

On to `Cn1cc(S(C)=O)c(=O)c2ccc(F)cc21` (stereo unspecified), for which the Potency entry was “inactive”.

On to `O=Cc1ccc(C(=O)O)cc1`, for which the Potency entry was “inactive”.

Regarding `CC(C)=CCC[C@H](C)CC=O`, the Potency result is “inactive”.

Regarding `CCC(=O)OCc1ccccc1`, the Potency result was “inactive”.

`CCCCCC(=O)O[C@]1(C(C)=O)CC[C@H]2[C@@H]3CCC4=CC(=O)CC[C@]4(C)[C@H]3CC[C@@]21C`: the Potency result was “inactive”.

Consider `O=[N+]([O-])c1ccc2c(c1)Cc1ccccc1-2`, for which the Potency result was “inactive”.

Regarding `CCC1COC(=O)O1` (stereo unspecified), the Potency result is “inactive”.

For the compound `C=C(C)C(=O)OCCCCCCOC(=O)C(=C)C`, the Potency result is “inactive”.

For `Cc1c2oc3c(C)ccc(C(=O)N[C@@H]4C(=O)N[C@H](C(C)C)C(=O)N5CCC[C@H]5C(=O)N(C)CC(=O)N(C)[C@@H](C(C)C)C(=O)O[C@@H]4C)c3nc-2c(C(=O)N[C@@H]2C(=O)N[C@H](C(C)C)C(=O)N3CCC[C@H]3C(=O)N(C)CC(=O)N(C)[C@@H](C(C)C)C(=O)O[C@@H]2C)c(N)c1=O` (I: T[dV]P[Sar][NMeV] / II: T[dV]P[Sar][NMeV]; ester I:1-I:C, II:1-II:C; linker I:N-II:N via Actinocin(9to1)), the Potency entry is “inactive”.

`O=[N+]([O-])c1ccccc1Nc1ccccc1`: the Potency result was “inactive”.

With `O=C(O[C@@H](C(=O)O)[C@@H](OC(=O)c1ccccc1)C(=O)O)c1ccccc1`, the Potency entry was “inactive”.

On to `CCC(=O)OC(C)c1ccccc1` (stereo unspecified), for which the Potency result was “inactive”.

Turning to `CC(C)CC(C)(N)C#N` (stereo unspecified), the Potency entry was “inactive”.

Take `Cc1cc(C)cc(O)c1`: the Potency entry is “inactive”.
